In the library only some 5.7% were active in any assay of this set; here they are far more common.
ssDAF12 agonist = S. stercoralis DAF-12 activation, primary screen; HEK293 ssDAF-12/GRIP1 lit1-tk-luc reporter, luminescence; % of 3 µM dafachronic acid response; activation, % at 6.8 µM; actives 1% (n = 370,000);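 active means activation above the mean over all tested compounds plus 3 SD, cut at about 0.9% in these data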
DAX1 inh-1 = inhibitors of DAX1 repression of SF-1 activated StAR promoter | HEK293T StAR-luciferase reporter, SF-1/DAX-1 repression relief | inhibition, % at 6.8 µM | actives 1.1% (n = 370,000) | AID 652010;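 active means inhibition above the mean over all tested compounds plus 3 SD, cut at about 3.6% in these data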;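 further: higher inhibition means more luminescence from relief of DAX-1 repression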
hcDAF12 agonist = H. contortus DAF-12 activation, primary screen; HEK293 hcDAF-12 lit1-tk-luc reporter, luminescence; 0% DMSO, 100% Δ7-dafachronic acid; activation, % at 6.8 µM; actives 1.4% (n = 370,000); AID 652067;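 active means activation above the mean of all tested compounds plus 3 SD, cut at about 5.5% in these data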
AHR activator = activators of human aryl hydrocarbon receptor. P35869. AHR-responsive luciferase reporter cells, luminescence. activation, % at 5 µM. actives 2.5% (n = 320,000); in the data active means activation above about 47%
DAX1 inh-2 = inhibitors of human orphan nuclear receptor DAX1 (NR0B1) | P51843 | HEK293 Gal4-DAX1 luciferase reporter, luminescence | inhibition, % at 6.75 µM | actives 0.99% (n = 340,000) | AID 504766;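 active means inhibition above the mean over all tested compounds plus 3 SD, cut at about 4.2% in these data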;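 further: inhibition shows as a rise in luminescence from relieved DAX1 repression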
Target sequence (P51843 207-470 limits assumed): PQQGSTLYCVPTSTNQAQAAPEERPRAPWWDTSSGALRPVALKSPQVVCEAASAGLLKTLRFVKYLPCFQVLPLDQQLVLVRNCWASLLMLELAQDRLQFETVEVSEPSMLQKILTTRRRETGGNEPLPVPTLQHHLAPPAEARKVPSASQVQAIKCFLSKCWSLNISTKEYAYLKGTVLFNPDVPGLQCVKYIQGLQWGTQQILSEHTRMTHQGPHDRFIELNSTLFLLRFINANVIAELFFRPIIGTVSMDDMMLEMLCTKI
hgDAF12 agonist = hgDAF-12 agonism, primary luciferase screen | actives 1.8% (n = 370,000) | HEK293 GAL4-hgDAF12 UAS-luciferase reporter, agonist luminescence; normalized to butyrate control | activation, % at 6.8 µM;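 active means activation above a cutoff set at the mean of all screened compounds plus 3 SD, cut at about 10% in these data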
hgDAF12 ag = confirmation of H. glycines DAF-12 agonists | shares compounds with hgDAF12 agonist | HEK293 GAL4-hgDAF12 luciferase reporter, agonist mode; percent of butyrate response | activation, % at 6.8 µM | actives 80% (n = 3,300) | AID 743050;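 active means mean activation over triplicate wells above the hit cutoff derived from the earlier primary screen, cut at about 11% in these data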
LXRb DAF12 ctr = counter-screen for DAF-12 agonists: agonists of human LXR-beta. activation, % at 6.8 µM. HEK293 Gal4-LXR luciferase reporter, 24 h. 3,300 tested, under 10 active. shares compounds with hgDAF12 agonist;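 active means mean activation of the triplicate above a set limit carried over from the primary screen, none filed active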
Of the large screens only hits and unclear results are named; the others gave an inactive call (follow-up assays come after a bar, where shown).

COc1ccc(C(=S)Nc2ccc(N(C)C)cc2)cc1	DAX1 inh-1 4.0, hgDAF12 agonist 15 | hgDAF12 ag 15 | LXRb DAF12 ctr inactive
O=C(CSc1nc(O)cc(=O)n1-c1ccc(Cl)c(Cl)c1)Nc1ccc(Cl)cc1Cl	none
CCCn1cnc2cc(NC(=O)c3cccs3)ccc21	hgDAF12 agonist 13.5 | hgDAF12 ag inactive | LXRb DAF12 ctr inactive
CN1CCC(=NNC(=O)C(=O)Nc2ccccc2F)CC1	hgDAF12 agonist 24 | hgDAF12 ag inactive | LXRb DAF12 ctr inactive
COc1cc(C(=O)OCC(=O)Nc2ccc(S(=O)(=O)NC3=NCCCCC3)cc2)cc(OC)c1OC	none
O/N=C/c1ccc(OCc2ccccc2)c(Cl)c1	ssDAF12 agonist 1.4, DAX1 inh-2 5.0, hgDAF12 agonist 15 | hgDAF12 ag 13 | LXRb DAF12 ctr inactive
Cc1ccc(C(=O)NNc2c3ccccc3nc3ccccc23)cc1	none
COc1cccc(C(=O)NC(=S)Nc2ccc(N(C)C)cc2)c1	hgDAF12 agonist 18 | hgDAF12 ag 12 | LXRb DAF12 ctr inactive
N#Cc1ccc(C(=O)OCC(=O)NC(=O)NCc2ccccc2)cc1	none (no result: AHR activator)
Cc1ccc(C)c(OCc2cc(C(=O)N3CCN(C4CCCCC4)CC3)no2)c1	none (no result: AHR activator)
CCCCCC(=O)Nc1ccc(C2C(=O)c3ccccc3C2=O)cc1	none
O=C(N/N=C/c1ccccn1)c1c[nH]c2ccccc12	AHR activator 57, hgDAF12 agonist 15 | hgDAF12 ag 13 | LXRb DAF12 ctr inactive

Source: PubChem (The Scripps Research Institute Molecular Screening Center)
